The panel holds about 83,000 compounds, 20% with a hit somewhere; the sample as a whole holds those more often.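 Treatment: one concentration, 48 hours, 96-well format. Scoring: percent growth, with anything below 10 considered active.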 A number with no mark means an inactive call. Active and inactive are the calls of the source.
What was measured:
Assay in all cases: NCI-60 one-dose screen, 48 h (100 = growth as untreated, 0 = no growth, -100 = all killed)
SR leukemia = conditions: 10 µM unless noted
RPMI-8226 leukemia = conditions: 10 µM unless noted
OVCAR-8 ovarian = conditions: 10 µM unless noted
OVCAR-5 ovarian = conditions: 10 µM unless noted
OVCAR-4 ovarian = conditions: 10 µM unless noted
SK-OV-3 ovarian = conditions: 10 µM unless noted
IGROV1 ovarian = conditions: 10 µM unless noted
OVCAR-3 ovarian = conditions: 10 µM unless noted
NCI/ADR-RES ovarian = conditions: 10 µM unless noted
T-47D breast = conditions: 10 µM unless noted
MDA-MB-435 melanoma = conditions: 10 µM unless noted
SW-620 colon = conditions: 10 µM unless noted
MCF7 breast = conditions: 10 µM unless noted
HCT-116 colon = conditions: 10 µM unless noted
KM12 colon = conditions: 10 µM unless noted
BT-549 breast = conditions: 10 µM unless noted
HCC-2998 colon = conditions: 10 µM

Compound | growth (SR leukemia) | growth (RPMI-8226 leukemia) | growth (OVCAR-8 ovarian) | growth (OVCAR-5 ovarian) | growth (OVCAR-4 ovarian) | growth (SK-OV-3 ovarian) | growth (IGROV1 ovarian) | growth (OVCAR-3 ovarian) | growth (NCI/ADR-RES ovarian) [%] | growth (T-47D breast) | growth (MDA-MB-435 melanoma) | growth (SW-620 colon) | growth (MCF7 breast) | growth (HCT-116 colon) | growth (KM12 colon) | growth (BT-549 breast) | growth (HCC-2998 colon)
COc1cc2c(cc1OCCCCCN1CCN(c3ncnc4ccccc34)CC1)N=CC1CCCN1C2=O (stereo not given) | 0.841% (active) | -35.6% (active) | 1.28% (active) | 23.8% | -3.06% (active) | 19.5% | -38.4% (active) | 1.46% (active) | 12.8 | 10.6% | -72.1% (active) | -1.54% (active) | 12.1% | 4.44% (active) | -16.1% (active) |  | 
C=CC(=O)Nc1cc(Nc2nccc(-c3cn(C)c4ccccc34)n2)c(OC)cc1N(C)CCN(C)C | -24% (active) | -22% (active) | -25.4% (active) | -56.5% (active) | -13.5% (active) | 15.4% | -48.8% (active) | -55.3% (active) |  | -60.8% (active) | -93.9% (active) | -63.7% (active) | -61.3% (active) | -79.8% (active) | -47.7% (active) | -39.7% (active) | -86.4% (active)
CN1CCN(c2nc(C3=C(c4c[nH]c5ccccc45)C(=O)NC3=O)c3ccccc3n2)CC1 | 68.7% | 97.8% | 66.9% | 25.1% | 71.9% | 87.1% | 75.4% | 110% |  | 102% | 41.8% | 48.4% | 95.1% | 32.4% | 36.1% | 91% | 19.2%
Cn1cnc2c(F)c(Nc3ccc(Br)cc3F)c(C(=O)NOCCO)cc21 | 64.6% | 63.5% | 65.8% | 9.55% (active) | 55.9% | 50.2% | 27.6% | 106% |  | 81.9% | 32.5% | 21% | 87.3% | 19% | 27.5% | 81.7% | 0.38% (active)
C/C(=C(/c1ccc(Cl)cc1)c1ccc(OCCN2CCCCC2)cc1)c1ccccc1 | 11.2% | 69.6% | 78.8% | 81.6% | 77.1% | 86% | 68.5% | 98.6% |  | 46.7% | 90.9% | 60.1% | 43.6% | 54.2% | 29.9% | 81.3% | 98%
O=C(N/N=C/c1ccc(Cl)cc1)c1cc(-c2cc3ccccc3o2)nn1-c1ccccc1 | 87.9% | 47.6% | 93.7% | 101% | 87.3% | 94% | 65.9% | 106% | 93.4 | 85.6% | 103% | 101% | 85.6% | 92.3% | 102% |  | 
COc1ccc(-c2ccc3ncc4c(c3c2)n(-c2ccc(N3CCNCC3)c(C(F)(F)F)c2)c(=O)n4C)cn1 | -34.6% (active) | -46.3% (active) | -62.9% (active) | -80.6% (active) | -76.9% (active) | -83.9% (active) | -79.4% (active) | -91.1% (active) |  | -66.9% (active) | -88.3% (active) | -78.4% (active) | -63% (active) | -69.8% (active) | -95.8% (active) | -63.6% (active) | -93.2% (active)
CNc1ncc2cc(-c3cc(NC(=O)NCCC(C)(C)C)c(F)cc3C)c(C)nc2n1 | 17.7% | 21% | 27% | 6.28% (active) | 33.2% | -26% (active) | -10.2% (active) | 54.5% | 24.7 | -2% (active) | 9.76% (active) | 17.5% | 45.7% | 4.36% (active) | 18.2% |  | 
Cc1csc(-c2nnc(Nc3ccc(Oc4ncccc4-c4ccnc(N)n4)cc3)c3ccccc23)c1 | 3.4% (active) | 51.8% | 31% | 51.5% | 60.3% | 53% | 24.5% | 56% | 50 | 30.5% | 31.9% | 20.3% | 12% | 22.1% | 19.2% |  | 36.1%
COc1cnc2c(c1)C(=O)c1c-2n(CCCN2CCC(N)CC2)c(=O)c2cc([N+](=O)[O-])ccc12 | 2.78% (active) | 39.6% | 42.4% | 119% | 60.4% | 30.4% | 56% | 79.7% | 76 | 46.6% | 85.9% | 37.2% | 25.3% | 36.4% | 44.6% |  | 69.3%
CCCS(=O)(=O)Nc1ccc(F)c(C(=O)c2c[nH]c3ncc(-c4ccc(Cl)cc4)cc23)c1F | 15.3% | 29.2% | 32.1% | 49% | 49.3% | -0.481% (active) | 22.1% | 65.4% | 48.9 | 8.42% (active) | 13.4% | 78.5% | 44.6% |  | 32% |  | 
Oc1ccc(C(c2ccc(O)cc2)C(Cl)(Cl)Cl)cc1 | 87.8% | 83.4% | 103% | 88.5% | 94.2% | 118% | 93% | 105% | 94.9 | 94.3% | 104% | 114% | 111% | 83.8% | 104% |  | 122%
CC(C)(O)CC(=O)NCCn1ccc2ncnc(Nc3ccc(Oc4cccc(C(F)(F)F)c4)c(Cl)c3)c21 | 3.05% (active) | 11% | 3% (active) | 3.46% (active) | 25.6% | -21% (active) | -42.6% (active) | 32.6% |  | -18.8% (active) | 14.3% | 14.1% | 14.3% | 0.422% (active) | 9.88% (active) | 17.5% | -27.2% (active)
CN[C@@H]1C[C@H]2O[C@@](C)([C@@H]1OC)n1c3ccccc3c3c4c(c5c6ccccc6n2c5c31)C(=O)N[C@H]4O | 1.68% (active) | -46.2% (active) | -36.7% (active) | -2.9% (active) | 16% | -68.5% (active) | 0.929% (active) | -31.6% (active) |  | -49.2% (active) | -79.4% (active) | -6.96% (active) | -46.8% (active) | -49.3% (active) | -59.8% (active) | -88.5% (active) | -74.5% (active)
COc1ncc(-c2ccc3nccc(-c4ccnnc4)c3c2)cc1NS(=O)(=O)c1ccc(F)cc1F | -16.9% (active) | -35.4% (active) | -17% (active) | 7.97% (active) | -8.87% (active) | -52.1% (active) | -24.1% (active) | -58% (active) |  | -25.3% (active) | -78% (active) | -30.9% (active) | 8.48% (active) | -48.7% (active) | -60.5% (active) | -31.7% (active) | -78.4% (active)

— PubChem BioAssay (NCI)
